Source: publication PMC4336329 (PLoS ONE, 2015)
The whole screen tested about 310,000 compounds, of which about 14,000 (4.5%) showed an effect of 50% or more. The effect is printed as a negative number. For the sample, strong results were picked, then their nearest neighbours and some compounds at random.

Molecular target: human ether-à-go-go-related gene (hERG) potassium channel (human, UniProt Q12809)
Test: primary screen, population patch clamp on CHO cells stably expressing hERG; higher = less effect of the substance
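Also: peak tail current of the secondary pulse compared with the same well before compound.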

Chain of human ether-à-go-go-related gene (hERG) potassium channel (Q12809 whole entry, looked up): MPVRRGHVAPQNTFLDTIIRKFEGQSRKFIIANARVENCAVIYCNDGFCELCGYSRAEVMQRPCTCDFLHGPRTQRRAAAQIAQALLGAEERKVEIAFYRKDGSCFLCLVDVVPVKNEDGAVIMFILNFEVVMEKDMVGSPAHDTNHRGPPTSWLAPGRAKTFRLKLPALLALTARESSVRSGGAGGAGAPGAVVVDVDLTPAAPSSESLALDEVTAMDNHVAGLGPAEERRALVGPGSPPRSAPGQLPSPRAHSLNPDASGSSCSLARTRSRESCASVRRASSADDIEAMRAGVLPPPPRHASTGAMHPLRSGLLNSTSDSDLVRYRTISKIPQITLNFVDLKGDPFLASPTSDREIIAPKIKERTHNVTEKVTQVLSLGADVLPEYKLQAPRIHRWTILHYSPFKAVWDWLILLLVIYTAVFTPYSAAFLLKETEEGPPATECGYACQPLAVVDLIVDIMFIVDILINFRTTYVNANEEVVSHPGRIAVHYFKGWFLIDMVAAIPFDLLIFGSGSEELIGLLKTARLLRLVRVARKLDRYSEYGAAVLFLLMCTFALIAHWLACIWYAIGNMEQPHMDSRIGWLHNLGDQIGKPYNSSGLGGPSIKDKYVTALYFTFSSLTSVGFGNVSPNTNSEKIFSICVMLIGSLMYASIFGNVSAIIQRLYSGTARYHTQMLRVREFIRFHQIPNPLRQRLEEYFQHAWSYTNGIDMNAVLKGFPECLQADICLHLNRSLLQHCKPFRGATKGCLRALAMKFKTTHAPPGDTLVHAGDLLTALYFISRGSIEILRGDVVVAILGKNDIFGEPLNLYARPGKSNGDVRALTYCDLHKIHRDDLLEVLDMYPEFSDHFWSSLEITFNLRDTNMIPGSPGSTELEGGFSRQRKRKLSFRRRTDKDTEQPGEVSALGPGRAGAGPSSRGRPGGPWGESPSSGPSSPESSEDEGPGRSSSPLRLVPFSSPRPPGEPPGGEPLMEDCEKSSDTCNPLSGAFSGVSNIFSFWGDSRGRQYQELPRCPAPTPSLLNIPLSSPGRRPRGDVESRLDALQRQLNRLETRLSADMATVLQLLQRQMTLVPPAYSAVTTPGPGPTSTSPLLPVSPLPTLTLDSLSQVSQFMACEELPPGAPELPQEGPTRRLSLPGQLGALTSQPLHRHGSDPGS

In order of rising “hERG current change (%, negative = inhibition) at 10uM” value:
1. CCn1c(SCc2ccc(C#N)cc2)nnc1-c1ccc(S(=O)(=O)N2CCCCC2)cc1  -70.7%
2. COc1cc2c(cc1O)C[C@H]1c3c(cc(O)c(OC)c3-2)CCN1C  -70.1%
3. N#Cc1ccc(CSc2ccc(S(=O)(=O)N3CCCC3)cn2)cc1  -67.2%
4. Cc1nc2ncnn2c(N2CCN(c3cccc(C(F)(F)F)c3)CC2)c1C  -64.1%
5. COc1cc2c(cc1O)CC1c3c(cc(O)c(OC)c3-2)CCN1C (stereo not drawn)  -59.2%
6. N#Cc1ccc(S(=O)(=O)N2CCC(N3CCCCC3)CC2)cc1  -58.3%
7. Cc1cc(N2CCN(C3CCCCC3)CC2)n2nc(C)nc2n1  -57.7%
8. COc1ccc(Nc2cc(C)nc3nc(C)nn23)cc1Cl  -55.5%
9. COc1cccc2c(C)cc(N3CCCCCC3)nc12  -52.9%
10. COc1cccc(NCc2ccc([N+](=O)[O-])s2)c1  -51%
11. O=S(=O)(c1ccc(Cl)cc1)N1CCC(N2CCCCCC2)CC1  -49.9%
12. Cc1nc2ncnn2c(N2CCN(C(=O)c3cccc(F)c3)CC2)c1C  -49.3%
13. COc1ccc(Nc2cc(C)nc3ncnn23)cc1Cl  -39.5%
14. Cc1cc(N2CCN(c3cccc(C(F)(F)F)c3)CC2)n2ncnc2n1  -37%
15. COc1ccc2c(c1O)-c1c(OC)c(OC)cc3c1[C@H](C2)N(C)CC3  -36.5%
16. CCn1c(SCc2ccccc2)nnc1-c1ccc(S(=O)(=O)N2CCCCC2)cc1  -36.2%
17. CCOC(=O)N1CCN(c2cc(C)nc3nc(C)nn23)CC1  -32.9%
18. COc1cc2c(cc1OC)-c1c3c(cc4c1[C@@H](C2)N(C)CC4)OCO3  -31.7%
19. Cc1cccc(NCc2ccc([N+](=O)[O-])s2)c1  -26.7%
20. COc1ccc(C(=O)Nc2ccc3c(c2)nc2n3CCSC2)cc1  -24.7%
21. Cc1ccc(S(=O)(=O)N2CCC(N3CCCCCC3)CC2)cc1  -23.2%
22. Cc1cc(N2CCCC2)nc2c(C)cccc12  -21.6%
23. CC1(C)Cc2c(C#N)c(N3CCN(C(=O)c4ccco4)CC3)nc(-c3ccco3)c2CS1  -21.6%
24. Cc1cc(Nc2ccc(F)c(Cl)c2)n2nc(C)nc2n1  -18%
25. CC1(C)C(CO)=CC(=O)C2=C1SCC(=O)N2  -16.3%
26. Cc1cccnc1NC(=O)CN1C(=O)NC(C)(c2ccc3ccccc3c2)C1=O (stereo not drawn)  -14%
27. COc1ccc(NCc2ccc([N+](=O)[O-])s2)cc1  -13.6%
28. CCn1c(SC)nnc1-c1ccc(S(=O)(=O)N2CCCCC2)cc1  -12.1%
29. Cc1cc(N2CCCC2)n2nc(C)nc2n1  -11.8%
30. Cc1nc2cc(NC(=O)c3ccc([N+](=O)[O-])s3)ccc2s1  -9.99%
31. O=S(=O)(c1ccc(SCc2ccc(Cl)cc2)nc1)N1CCCC1  -8.21%
32. Cc1cc(C)cc(NC(=S)N(C)C)c1  -5.83%
33. COc1cc2c(cc1OC)-c1c(OC)c(OC)cc3c1C(C2)N(C)CC3 (stereo not drawn)  -5.23%
34. Cc1ccc(NC(=O)C2CCN(S(=O)(=O)c3c(C)noc3/C=C/N(C)C)CC2)cc1  -5.19%
35. O=C(c1cccs1)C1CN2CCC1CC2 (stereo not drawn)  -4.77%
36. Cc1ccc(CSc2ccc(S(=O)(=O)N3CCCC3)cn2)cc1  -4.27%
37. O=c1[nH]c(=O)n(Cc2ccc(Oc3ccccc3)cc2)cc1Br  -1.61%
38. Cc1ccc(NS(=O)(=O)c2cc([N+](=O)[O-])ccc2NNC(=S)Nc2cc(C)ccc2C)c(C)c1  -0.00412%
39. O=C(O)CNC1=NCCCCC1  0.366%
40. COc1cccc(S(=O)(=O)Nc2ccc(C(=O)Nc3ccncc3)cc2)c1  2.7%
41. CCC(C)NC(=O)CCc1nc2ccccc2n1-c1ccccc1 (stereo not drawn)  2.77%
42. COc1ccc2c(CC(=O)NC(Cc3ccc(Cl)cc3)C(=O)O)cc(=O)oc2c1C (stereo not drawn)  3.13%
43. C/C=C/c1ccc(OCC(=O)Nc2cc(S(=O)(=O)N3CCOCC3)ccc2N2CCCC2)c(OC)c1  3.81%
44. CCOc1ccc(NC(=O)C2CC(=O)OC2c2ccccc2)cc1 (stereo not drawn)  6.5%
45. Cc1ccc(CNS(=O)(=O)c2c(N)n(C)c(=O)n(C)c2=O)cc1  8.77%
46. N#Cc1ccc(-c2ccc3c(c2)OCO3)nc1SCC(=O)OCc1ccccc1  9.22%
47. O=C(c1cc(-c2cccc(O)c2)on1)N1CCN(C(c2ccccc2)c2ccccc2)CC1  10.8%
48. COc1cc2c(cc1O)[C@@H]1Cc3cc(O)c(OC)cc3[C@H](C2)N1C  11.3%
49. O=C(CNC(=O)c1ccccc1Cl)OC1CCOC1=O (stereo not drawn)  13.5%
50. Cc1cc(N2CCCCC2)nc2c(C)cccc12  15%
51. Cc1ccc2nc(SCc3nc4c(cnn4-c4ccccc4)c(=O)[nH]3)[nH]c2c1  15.3%
52. O=C(c1ccc(-c2ccccc2Cl)o1)N1CCN(S(=O)(=O)c2cccs2)CC1  15.9%
53. COc1ccc(N2CCN(C(=O)c3ccc4c(c3)[nH]c(=S)n3c5ccccc5nc43)CC2)cc1  16.7%
54. COCCN1C(=O)c2ccccc2C(C(=O)Nc2ccc3c(c2)OCCO3)C1c1ccc(F)cc1 (stereo not drawn)  17.1%
55. O=C(O)CCCCCN1C(=O)/C(=C\c2ccc(-c3ccc(Cl)cc3)o2)SC1=S  18%
56. COc1ccc(/C=N/n2c(-c3cc(C)[nH]n3)n[nH]c2=S)cc1OC  18.6%
57. O=C(O)Cc1ccc(NS(=O)(=O)c2ccccc2Cl)cc1  24.4%
